Compound activity: PubChem BioAssay, National Center for Advancing Translational Sciences (NCATS)
HepG2 viability: HepG2 cytotoxicity, counter-screen for TGF-b inhibitors; hit rate 0.76% among 410,000; HepG2 CAGA-GFP viability, ATP luminescence, 18 h; AID 588856; Potency, µM (series often up to 46.1 µM), for the others: at the top dose activity change, negative = cytotoxicity, most hits filed as cytotoxic
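HepG2 CAGA-GFP cells (1000/well, DMEM with 1% FBS) received compound, then TGF-beta at 500 pg/mL final, and were incubated 18 hours at 37 degrees C. Viability was read by CellTiter-Glo luminescence. Media-only wells were set as complete cell-killing and DMSO as no toxicity.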
ATXN2 expr inh: ATXN2 expression inhibition; HEK-293 ATXN2-luciferase reporter, luminescence, 24 h; Potency, µM (top dose mostly 57 µM), without a hit: at the highest dose activity change, negative = inhibition, hits mostly inhibitors; hit rate 0.72% among 360,000; note: % is set by controls: 0 for no effect and ±100 for the full control effect; nearly all actives have a fitted effect of over 55% in size
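qHTS (up to 57 uM final) was run with 24 h compound exposure of reporter cells at 37 °C. Each well was multiplexed: SteadyGlo luminescence measured ATXN2-luciferase expression after a fluorogenic Gly-Phe-AFC viability readout (25 uM final).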
S2 tox: cell viability loss in ATXN counter-screen; S2 cells (HEK-293 line with an ATXN2-luciferase reporter) viability, CellTiter-Fluor protease fluorescence, 24 h; hit rate 0.49% among 400,000; Potency, µM (doses to about 56.7 µM), hits mostly cytotoxic; note: nearly all actives have a fitted effect of over 40% in size
TDP1 cell CPT: growth inhibition of DT40 Tdp1-/-;hTDP1 cells with camptothecin (screen for TDP1 inhibitors); hit rate 12% among 420,000; chicken DT40 Tdp1-/-;hTDP1 cells + 20 nM CPT, ATP luminescence, 48 h; Potency, µM (highest dose often 46.2 µM), without a hit: at the highest dose activity change, negative = growth inhibition, actives largely listed as inhibitors; note: % is set by controls: 0 for no effect and ±100 for the full control effect; nearly all actives have a fitted effect of over 55% in size
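Chicken DT40 Tdp1-/- cells stably complemented with human TDP1 were seeded at 400 cells/well in medium containing 20 nM camptothecin, exposed to pin-transferred compounds, and grown at 37 °C for at least 48 hr. Viability was read as ATP luminescence.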
DT40 TDP1 no CPT: qHTS for Inhibitors of human tyrosyl-DNA phosphodiesterase 1 (TDP1): qHTS in cells in absence of CPT; AID 686978, 2013; DT40 Tdp1-/- hTDP1 cells, no CPT, ATP luminescence, 48 h; hit rate 15% among 420,000; Potency, µM (series often up to 46.2 µM), inactives show at the top dose activity change, negative = growth inhibition, hits mostly inhibitors; note: % is set by controls: 0 for no effect and ±100 for the full control effect; nearly all actives have a fitted effect of over 55% in size
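Chicken DT40 Tdp1-/- cells complemented with human TDP1, screened without camptothecin (DMSO vehicle only), 400 cells/well. Compounds pin-transferred, cells incubated at 37 °C for at least 48 hr. Growth read as ATP-dependent luminescence (CellTiter-Glo, 30 min at RT).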
TGFb inhibitor: blocks TGF-b signaling | hit rate 1.2% among 410,000 | HepG2 CAGA-GFP TGF-b/SMAD3 reporter, GFP fluorescence, 18 h; TGF-beta stimulated, 500 pg/mL final | Potency, µM (highest dose often 46.1 µM), for inactives: at the highest dose activity, negative = inhibition, hits mostly inhibitors | AID 588855; note: % is set by controls: 0 for no effect and ±100 for the full control effect; nearly all actives have a fitted effect of over 65% in size
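First, reporter cells (HEPG2 CAGA-GFP) rested 2 h at 37 degrees C. Next, compounds were pinned in and TGF-beta added to 500 pg/mL final. After 18 h, GFP was imaged per cell and summed per well.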
* = called active by the depositor; i = inactive; ? = inconclusive; . = no result given; ! = not active in a repeat. The list is not random: actives were taken first. Their share in the collection is about 17%. Calls come from the whole dose curve; as a rule, active = well fitted curve in the direction sought with a large enough effect; inconclusive = small, poorly fitted or top-dose-only effect, or another doubt; inactive = no such curve, though single readings can be large; an effect the other way counts as inactive or inconclusive. Potency is the fitted concentration of half-maximal effect.

SMILES | HepG2 viability | ATXN2 expr inh | S2 tox | TDP1 cell CPT | DT40 TDP1 no CPT | TGFb inhibitor
O=C(CCNC(=O)C1CCN(S(=O)(=O)c2ccc(F)cc2)CC1)NCc1ccncc1 | -2% | 7% | i | -1% | 26% | -5%
N#Cc1cnn(-c2ccccc2)c1NC(=O)CN1CCN(c2ccccc2)CC1 | 20% | 14% | i | ? | 23µM* | 2%
Cc1ccc(C2=NC(C)(C)N=C2SCC(=O)Nc2ccc(Cl)cc2)cc1 | -19% | -17% | i | 21µM* | ? | 14%
COc1c(C)cc(C(O)c2ncc(-c3ccccc3Cl)[nH]2)cc1C (stereo not given) | -24% | -26% | ? | -25% | ? | -5%
OC1(c2ccc(OC(F)F)cc2)CSC(=Nc2cccnc2)N1C1CC1 (stereo not given) | -24% | -1% | i | 21µM* | 16µM* | -26%
Cc1cc(=O)oc2cc(NC(=S)NNC(=O)c3c(Cl)cnn3C)ccc12 | 0% | 24% | i | -25% | -8% | 7%
CC(C)C[C@H](NC(=O)c1[nH]cnc1C(=O)N[C@H](C)c1ccccc1)C(=O)OC(C)(C)C | 16µM* | ? | . | ? | 18µM* | ?
CC1CCc2c(sc3ncn(CC(=O)N=Nc4c(O)[nH]c5ccccc45)c(=O)c23)C1 (stereo not given) | -27% | . | ? | ? | -28% | -26%
Cc1ccc(S(=O)(=O)N(CC(=O)Nc2ccc(Cl)cc2)C(=O)N2CCN(C)CC2)cc1 | 0% | 9% | i | ? | -2% | -8%
O=[N+]([O-])c1cc(/C=N/NC(=S)Nc2ccccc2Cl)ccc1Cl | -59% | -12% | i | ? | 12µM* | -28%
Cc1ccc(-c2noc(CNC(=O)COc3ccccc3C)n2)cc1 | -16% | 3% | i | -14% | 5% | -9%
COc1ccc(OCC(=O)N2CCc3c([nH]c4ccccc34)C2c2ccccn2)cc1 (stereo not given) | -13% | . | i | ? | ? | -32%
Cc1nc2c(ccc3nc(NC(=O)C(c4ccccc4)c4ccccc4)sc32)s1 | -24% | -23% | i | 7.3µM* | 7.3µM* | ?
O=C(O)/C=C/C(=O)Nc1cccnc1 | 33% | -4% | i | 6% | -2% | 15%
CC1CC2=C(NC(=S)NC2c2cccc(F)c2)/C(=C/c2cccc(F)c2)C1 (stereo not given) | -7% | -26% | i | ? | 16µM* | ?
O=S1(=O)CCO[C@H]2Cc3ccccc3[C@H]2N1Cc1cccc(Cl)c1 | -19% | 2% | i | ? | 18µM* | ?
C[C@H](CO)N1C[C@H](C)[C@@H](CN(C)C(=O)C2CCOCC2)Oc2ncc(Br)cc2C1=O | -37% | -2% | i | 12% | -2% | 0%
COc1ccc(OCc2ccc(-c3nc(C#N)c(N4CCCCC4)o3)o2)cc1 | -27% | -12% | i | 1% | ? | 1%
CCCCNC(=O)CSc1nc2n[nH]c(C)c2c(=N)n1-c1ccccc1CC | -3% | . | . | 15µM* | 10µM* | 0%
CC(=O)N1CCc2cc(S(=O)(=O)NC3CCCc4ccccc43)ccc21 (stereo not given) | -25% | -17% | i | 13µM* | 14µM* | -3%
CCOc1ccc(NC(=O)c2ccc3c(c2)CCN3S(=O)(=O)CC)cc1 | -26% | -16% | i | -11% | ? | -14%
CC1C(=O)Nc2ccc(S(=O)(=O)N3CCN(c4cccc(Cl)c4)CC3)cc2NC1=O (stereo not given) | -42% | ? | ? | 18µM* | ? | ?
CN(C)c1ccc2nc3ccc(=[N+](C)C)cc-3sc2c1 | 7.9µM*! | 7.9µM*! | 25µM*! | 1.2µM* | 0.0073µM* | 10µM*
COc1cc(CC(=O)NCC(C)(C)N2CCOCC2)cc(OC)c1OC | 3% | 24% | i | -2% | -2% | 0%
